Among the data in PubChem BioAssay (Tox21) are Potency values, retold here.

Records with an inconclusive call do not appear. Entries that show only a call come without a potency. Calls of active or inactive are those of the source. Calls come from the whole dose curve; as a rule, active = well fitted cell-killing curve with a large enough effect in the repeat runs; inconclusive = weak or mixed curves, or effect the other way; inactive = flat fitted curve, though single readings scatter.

The assay is described as follows: qHTS assay to identify small molecule antagonists of the constitutive androstane receptor (CAR) signaling pathway - cell viability counter screen (AID 1224837). Note: nearly all actives have a fitted effect of over 45% in size. To be noted: HepG2-CYP2B6-hCAR viability, CellTiter-Fluor, 23 h, co-treated with 50 nM CITCO; series mostly up to 92.4 µM. The source says:
National Center for Advancing Translational Sciences [NCATS]
NIH Chemical Genomics Center [NCGC]
U.S. Environmental Protection Agency [EPA]
National Institutes of Environmental Health Sciences [NIEHS]
National Toxicology Program [NTP]
U.S. Food and Drug Administration [FDA]
The constitutive androstane receptor (CAR) is a nuclear receptor which regulates multiple drug metabolizing enzymes (DMEs) and transporters. Activating CAR will generally increase the transcription and subsequent translation of CYP2B6 and CYP3A4. These two DMEs represent about 50% of the drug metabolizing potential in the body. When CAR is deactivated, the metabolizing potential in the body will decrease, subsequently increasing the toxicity in the body or lowering the therapeutic potential of a pro-drug. Recently, there have also been studies performed indicating CARs role in energy metabolism and cancer therapy. Therefore, inhibiting CARs activity could have a potential effect on diabetes and cancer. Identifying environmental toxins and compounds which modulate CAR, through the use of the Tox21 10K compound collection, will be an important step in determining the toxicity and potential therapeutic effects these factors will have on the human body. To differentiate true CAR antagonists from cytotoxic substances, the assay is multiplexed with a cell viability assay.
Tox21 Assay Protocol Summary:
A double-stable (hCAR and CYP2B6-2.2kb) transfected cell line, derived from human hepatoma (HepG2) cells, was utilized for the duration of the quantitative high-throughput screens. The HepG2-CYP2B6-hCAR cells were dispensed at 2500 cells/4 uL/well in 1536-well white solid bottom plates using a Multidrop Combi. After the assay plates were incubated at 37 C/5% CO2 for 4 hrs, 23 nL of compounds at 15 concentrations (from 5-48 columns) or positive control (from 1 to 4 columns) were transferred to the assay plates using a Pintool station. One uL of CITCO (final concentration = 50 nM) was added, using a Flying Reagent Dispenser, inside each well. After a 23 hr incubation period at 37 C/5% CO2, 1 uL of CellTiter-Fluor reagent was added into each well of the assay plates using a Flying Reagent Dispenser. The fluorescence intensity in the plates was then measured using a ViewLux plate reader.
Regarding `CC(=NC#N)N(C)Cc1ccc(Cl)nc1`, the Potency entry was “inactive”.

On to `Cc1ccc(S(=O)(=O)N[C@@H](CCCCN)C(=O)CCl)cc1`, for which the Potency entry is “inactive”.

Take `CCSC(=O)Cl`: the Potency entry was “inactive”.

`[P]#[In]`: the Potency result was “inactive”.

On to `CC(C)(N)Cc1ccc(Cl)cc1`, for which the Potency result is “inactive”.

In the case of `CC(C)NCC(O)c1ccc([N+](=O)[O-])cc1` (stereo not given), the Potency entry was “inactive”.

`C(COCC1CO1)OCC1CO1` (stereo not given): the Potency entry is “inactive”.

With `CCOC(=O)C(Cl)Cc1cc(-n2nc(C)n(C(F)F)c2=O)c(F)cc1Cl` (stereo not given), the Potency entry is “inactive”.

On to `CN1COCN(Cc2cnc(Cl)s2)/C1=N\[N+](=O)[O-]`, for which the Potency entry is “inactive”.

With `O=C/C=C/c1ccco1`, the Potency entry is “inactive”.

As for `CCCC(C)C1(CC)C(=O)N=C(S)NC1=O` (stereo not given), the Potency result was “inactive”.

For the compound `CC(C)(C1CCC(O)CC1)C1CCC(O)CC1` (stereo not given), the Potency entry is “inactive”.

Turning to `BrCC1CO1` (stereo not given), the Potency result is “inactive”.

For `CC[C@H](O)C(C[C@H](C)N(C)C)(c1ccccc1)c1ccccc1`, the Potency result is “inactive”.

Turning to `CN(C)CCN(C)C`, the Potency result was “inactive”.

Regarding `S=C=S`, the Potency entry is “inactive”.

With `BrCCc1ccccc1`, the Potency result was “inactive”.

With `O=P(O)(O)CN(CP(=O)(O)O)CP(=O)(O)O`, the Potency entry was “inactive”.

Turning to `CC(C)[C@]12CC(=O)[C@H](C)[C@H]1C2`, the Potency entry was “inactive”.

As for `C1CN2CCC1CC2`, the Potency result is “inactive”.

Turning to `CCN(CCO)CCO`, the Potency result was “inactive”.

On to `C=C(Cl)CSC(=S)N(CC)CC`, for which the Potency result was “inactive”.

As to `O=C(Cl)c1ccccc1`, the Potency entry is “inactive”.

Regarding `Cc1cccc2sc3nncn3c12`, the Potency entry is “inactive”.

Turning to `CCOC1Oc2ccc(OS(C)(=O)=O)cc2C1(C)C` (stereo not given), the Potency result is “inactive”.

Take `CCCOc1nn(C(=O)NS(=O)(=O)c2ccccc2C(=O)OC)c(=O)n1C`: the Potency result is “inactive”.

Consider `CCC1(c2cccc(O)c2)CCCCN(C)C1` (stereo not given), for which the Potency result is “inactive”.

Consider `CN(C)CCc1c[nH]c2cccc(OP(=O)(O)O)c12`, for which the Potency result is “inactive”.

Regarding `N=C(N)[Se]`, the Potency entry was “inactive”.

Consider `c1ccc2c(c1)CCNC2`, for which the Potency entry is “inactive”.

As for `CCOC(=O)c1ncn2c1CN(C)C(=O)c1c(I)cccc1-2`, the Potency result was “inactive”.

`OP(O)c1ccccc1`: the Potency result was “inactive”.

With `CCc1ccc(C2CCNCC2)cc1`, the Potency entry is “inactive”.

For `CCOC(=O)NC(C)(C)Cc1ccc(Cl)cc1`, the Potency result was “inactive”.

Turning to `CC[C@H](N)c1ccccc1`, the Potency entry was “inactive”.

Regarding `CC1NCCOC1c1ccccc1` (stereo not given), the Potency entry was “inactive”.

As for `CCOC(=O)COc1ccc(Cl)cc1Cl`, the Potency entry was “inactive”.

With `C=CCCC#N`, the Potency result was “inactive”.

Take `CCC(C)(C#N)N=NC(C)(C#N)CC` (stereo not given): the Potency entry is “inactive”.

For `C[N+]1(C)CCCCC1`, the Potency entry is “inactive”.
